Holding throughout (test): glycan array binding signal (z-score within array); higher = stronger binding
Conditions in all cases: glycan notation: IUPAC condensed, linker removed

One test deals with Gal3S4S(b1-4)GlcNAc. In outline: (§1)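 Arrays were curated from the Consortium for Functional Glycomics database, 3228 in total, and kept only where the protein sequence was available. Binding is expressed as a within-array Z-score. This score was averaged across arrays of the same protein sequence at different concentrations or buffers and across linkers, and negative values can be read as non-binding.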

In the next test the test system is Gal3S6S(b1-4)GlcNAc6S. In short, it runs like this: as §1
The next test deals with Gal6S(b1-4)GlcNAc6S. In short, it runs like this:
as §1

The subject of the next test is Gal6S(b1-4)GlcNAc. In outline: as §1
For a further test, the system named is Gal6P(b1-4)GlcNAc. In short, it runs like this: as §1
A further test relates to Gal6S(b1-3)GlcNAc6S. In short, it runs like this:
as §1

The subject of another test is Gal6S(b1-3)GlcNAc. In outline: as §1
A further test relates to Gal6S(b1-4)Glc6S. In outline: as §1
The subject of the next test is Gal6S(b1-4)Glc. In short, it runs like this: as §1
Another test deals with Gal4S6S(b1-4)GlcNAc. In outline:
as §1

Shown is part of a subset that was picked to be rich in the strongest signals.

As for AgI/IIC123-GFP (Streptococcus mutans), the “glycan array binding signal (z-score)” value in the test on Gal3S4S(b1-4)GlcNAc was -0.466. Regarding “AgI/II Vhelical-GFP (Streptococcus mutans)”, the “glycan array binding signal (z-score)” value with Gal3S6S(b1-4)GlcNAc6S was determined as 1.08; in the test with Gal6S(b1-4)GlcNAc6S, 2.17. In the case of LcI (Legionella pneumophila), the “glycan array binding signal (z-score)” value with Gal3S6S(b1-4)GlcNAc6S is -0.439. On to BambL (Burhholderia ambifaria), Q0B4G1, for which, in the test with Gal6S(b1-4)GlcNAc, the “glycan array binding signal (z-score)” value is -0.314. In the case of Epa22, the “glycan array binding signal (z-score)” value in the test with Gal3S4S(b1-4)GlcNAc is -0.476; in the test on Gal6P(b1-4)GlcNAc it was -0.491; in the test on Gal6S(b1-3)GlcNAc6S, 2.55; in the test on Gal6S(b1-3)GlcNAc, 1.89; in the test with Gal6S(b1-4)Glc6S, 7.08; in the test with Gal6S(b1-4)GlcNAc6S, 12.6. For the same substance, in the test with Gal6S(b1-4)Glc, the “glycan array binding signal (z-score)” value amounted to 1.51. In the case of Wza (Escherichia coli), P0A930, the “glycan array binding signal (z-score)” value in the test with Gal6S(b1-4)GlcNAc6S was 0.571. For the substance “SiiE (Salmonella typhimurium), A0A0H3NVH0”, the “glycan array binding signal (z-score)” value in the test on Gal4S6S(b1-4)GlcNAc is -0.799. Consider “SpGH101 (Streptococcus pneumoniae), Q8DR60”, for which the “glycan array binding signal (z-score)” value in the test on Gal6S(b1-3)GlcNAc was -0.229.

Source of the values: the supplement of paper PMC8728848.
